Counter-ions that a name gives are not always drawn.

The text below walks through data of the supplement of paper PMC12494721.

The assay deals with Klebsiella aerogenes DSM 30053. The experiment in a line: growth (OD595) fold change vs plate DMSO controls (fold change (ratio)); higher = more growth. The following applies: incubation time: 27 h, anaerobic, 37 °C. In a few lines: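 Shaken 96-well cultures in mGAM, grown anaerobically for 27 h at 37 °C, were read at 595 nm. OD came from blank-subtracted readings, corrected for background with 20 µM compound solutions in water and scaled by a calibration factor of 5. Growth is the fold change versus the plate's median DMSO control. Values average 2 biological replicates, and any fold change above 1.5 is NA.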
As for `CC(C)COCC(CN(Cc1ccccc1)c1ccccc1)N1CCCC1` (stereo unspecified) [Bepridil hydrochloride] (20 µM), the growth came to 1.11.
For the compound `C[C@@H]1C[C@H]2[C@@H]3CCC4=CC(=O)C=C[C@]4(C)[C@@]3(Cl)[C@@H](O)C[C@]2(C)[C@@]1(OC(=O)c1ccco1)C(=O)CCl` [Mometasone furoate] (20 µM), the growth turned out to be 1.14.
In the case of `c1ccc(-c2ccc(C(c3ccccc3)n3ccnc3)cc2)cc1` (stereo unspecified) [Bifonazole] (20 µM), the growth was 1.02.
Next, `Cc1ncc([N+](=O)[O-])n1CC(C)O` (stereo unspecified) [Secnidazole] (20 µM): 1.02.
With `CC(=O)[C@H]1CC[C@H]2[C@@H]3C[C@H](C)C4=CC(=O)CC[C@]4(C)[C@H]3[C@@H](O)C[C@]12C` [Medrysone] (20 µM), the growth stood at 1.05.
Then `Cc1ccc(C(=O)c2ccc(CC(=O)O)n2C)cc1` [Tolmetin sodium salt dihydrate] (20 µM), with 1.01.
Take `COCCOC(=O)C1=C(C)NC(C)=C(C(=O)OC(C)C)C1c1cccc([N+](=O)[O-])c1` (stereo unspecified) [Nimodipine] (20 µM): the growth stood at 1.03.
As to `CCCCCCCCCCCCCCCCCCCCCC(=O)Nc1ccn([C@@H]2O[C@H](CO)[C@@H](O)[C@@H]2O)c(=O)n1` [Enocitabine] (20 µM), the growth is 0.98.
For the compound `CCN(CCCc1ccccc1)CCCc1ccccc1` [Alverine citrate salt] (20 µM), the growth turned out to be 1.11.
With `CN(C)CCCC1(c2ccc(F)cc2)OCc2cc(C#N)ccc21` (stereo unspecified) [Citalopram hydrobromide] (20 µM), the growth was 0.994.
`O=C1Nc2ccc(Cl)cc2[C@@](C#CC2CC2)(C(F)(F)F)O1` [Efavirenz] (20 µM): the growth was found to be 1.02.
As to `O=C1NS(=O)(=O)c2ccccc21` [Saccharin] (50 µM), the growth was 0.976.
Regarding `O=C(O)CCCC[C@@H]1SC[C@@H]2NC(=O)N[C@@H]21` [Biotin] (20 µM), the growth came to 0.981.
Take `CC(C)(C(=O)O)c1ccc(C(O)CCCN2CCC(C(O)(c3ccccc3)c3ccccc3)CC2)cc1` (stereo unspecified) [Fexofenadine hydrochloride] (20 µM): the growth turned out to be 1.09.
With `CC(C)[C@H]1CC[C@H](C(=O)N[C@H](Cc2ccccc2)C(=O)O)CC1` [Nateglinide] (20 µM), the growth is 1.02.
As to `COc1ccc(CNc2nc(N3CCC[C@H]3CO)ncc2C(=O)NCc2ncccn2)cc1Cl` [Avanafil] (20 µM), the growth is 0.99.
`C#CCN(C)CCCOc1ccc(Cl)cc1Cl` [Clorgyline hydrochloride] (20 µM): the growth was determined as 0.95.
Then `Cc1cc(-c2ccccc2)nnc1NCCN1CCOCC1` [Minaprine dihydrochloride] (20 µM), with 0.972.
Take `c1ccc(CNc2ncnc3nc[nH]c23)cc1` [Aminopurine, 6-benzyl] (20 µM): the growth is 0.971.
Next, `COc1cccc(N(C)C(=S)Oc2ccc3c(c2)CCCC3)n1` [Liranaftate] (20 µM): 0.969.
Turning to `C=CCOc1ccccc1OCC(O)CNC(C)C` (stereo unspecified) [Oxprenolol hydrochloride] (20 µM), the growth was determined as 0.986.
On to `C[C@@H](O[C@H]1OCCN(Cc2n[nH]c(=O)[nH]2)[C@H]1c1ccc(F)cc1)c1cc(C(F)(F)F)cc(C(F)(F)F)c1` [Aprepitant] (20 µM), for which the growth stood at 1.
As for `CCOc1ccc(Cc2nccc3cc(OCC)c(OCC)cc23)cc1OCC` [Ethaverine hydrochloride] (20 µM), the growth was found to be 0.954.
Consider `O=C(CCCCC(=O)Nc1c(I)cc(I)c(C(=O)O)c1I)Nc1c(I)cc(I)c(C(=O)O)c1I` [Iodipamide] (20 µM), for which the growth came to 0.982.
As for `NC(=O)c1cnccn1` [Pyrazinamide] (20 µM), the growth is 1.
Next, `CCN(CC)CCOC(=O)c1ccc(N)cc1` [Procaine hydrochloride] (20 µM): 1.08.
In the case of `CCCCC(CC)CNC(=N)NC(=N)NCCCCCCNC(=N)NC(=N)NCC(CC)CCCC` (stereo unspecified) [Alexidine dihydrochloride] (20 µM), the growth amounted to 0.967.
Regarding `Cc1onc(-c2ccccc2)c1C(=O)N[C@@H]1C(=O)N2[C@@H]1SC(C)(C)[C@@H]2C(=O)O` [Oxacillin sodium] (20 µM), the growth amounted to 1.01.
For the compound `CC(=O)N[C@@H](CC(C)C)C(=O)O` [N-Acetyl-L-leucine] (20 µM), the growth was 0.991.
Next, `CC(C)CN(C[C@@H](O)[C@H](Cc1ccccc1)NC(=O)O[C@H]1CO[C@H]2OCC[C@H]21)S(=O)(=O)c1ccc(N)cc1` [Darunavir] (20 µM): 1; `CN1CCc2cccc3c2[C@H]1Cc1ccc(O)c(O)c1-3` [R(-) Apomorphine hydrochloride hemihydrate] (20 µM): 1.05.
